Measured values: PubChem BioAssay (Tox21)
Inconclusive results are not listed. The source made the active and inactive calls. The call rests on the fitted dose curve; in most records, active means well fitted curve in the direction sought with a large enough effect in the repeat runs; inconclusive means weak or mixed curves; inactive means no such curve, though single readings can be large; an effect the other way counts as inactive or inconclusive.

Experiments:
[1] = A CellTox Green Cytotoxicity Assay to monitor cytotoxicity in HepG2 cells - 16 hour (AID 1224876); further: nearly all actives have a fitted effect of over 45% in size
Procedure, shortened: (§1)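 Continuous culture of HepG2 cells with a membrane-impermeant DNA dye; rising fluorescence marks dead cells. Compound exposure lasted up to 40 h at 37 C, with reads every 8 h from 0 h.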

[2] = qHTS RealTime-Glo MT Cell Viability Assay in HepG2 cells - 32 hour (AID 1224877); further: nearly all actives have a fitted effect of over 55% in size
Procedure, shortened: (§2)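 Tox21 10K library screened in qHTS format on HepG2 cells carrying RealTime-Glo reagents. Compounds were added after a 5 h preincubation, and the luminescent signal from continuous culture was measured repeatedly during 40 h treatment.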

[3] = A CellTox Green Cytotoxicity Assay to monitor cytotoxicity in HepG2 cells - 24 hour (AID 1224878); further: nearly all actives have a fitted effect of over 45% in size
Procedure, shortened: as §1

[4] = A CellTox Green Cytotoxicity Assay to monitor cytotoxicity in HepG2 cells - 40 hour (AID 1224879); further: nearly all actives have a fitted effect of over 40% in size
Procedure, shortened: as §1

[5] = qHTS RealTime-Glo MT Cell Viability Assay in HEK293 cells - 0 hour (AID 1224880); further: top concentration of the series differs between compounds; nearly all actives have a fitted effect of over 45% in size
Procedure, shortened: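 qHTS format; HEK293 cells with NanoLuc/prosubstrate reagent, 37 C/5% CO2 for 5 h pre-dosing; compounds 23 nL in DMSO; luminescence at each time point reflects viable cells.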

[6] = A CellTox Green Cytotoxicity Assay to monitor cytotoxicity in HEK293 cells - 32 hour (AID 1224881); further: nearly all actives have a fitted effect of over 40% in size
Procedure, shortened: (§3)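 Each value comes from one timepoint of a single continuous run in which HEK293 cells with CellTox Green were exposed to compound for up to 40 h at 37 C, dye fluorescence rising with cell death.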

[7] = A CellTox Green Cytotoxicity Assay to monitor cytotoxicity in HepG2 cells - 0 hour (AID 1224882); further: nearly all actives have a fitted effect of over 35% in size
Procedure, shortened: as §1

[8] = A CellTox Green Cytotoxicity Assay to monitor cytotoxicity in HepG2 cells - 32 hour (AID 1224883); further: nearly all actives have a fitted effect of over 50% in size
Procedure, shortened: as §1

[9] = A CellTox Green Cytotoxicity Assay to monitor cytotoxicity in HEK293 cells - 8 hour (AID 1224884); further: nearly all actives have a fitted effect of over 35% in size
Procedure, shortened: as §3

[10] = qHTS RealTime-Glo MT Cell Viability Assay in HepG2 cells - 16 hour (AID 1224885); further: nearly all actives have a fitted effect of over 50% in size
Procedure, shortened: as §2

Measured: Potency

CC(C)c1ccccc1O
inactive: all assays above

O=C(O)c1ccccc1C(=O)OCc1ccccc1
not listed: [9] | [10]
inactive: all other assays above

CCOC(=O)C(C)(C)C
inactive: all assays above

Nc1cc(Cl)cc(S(=O)(=O)O)c1O
not listed: [9] | [10]
inactive: all other assays above

CC(C)C(=O)c1ccccc1
inactive: all assays above

Cn1c(=O)c2c(ncn2CC2OCCO2)n(C)c1=O
inactive: all assays above

CCN(CCO)c1cccc(C)c1
not listed: [10]
inactive: all other assays above

CCOC(=O)OCC/C(SC(=O)OCC)=C(\C)N(C=O)Cc1cnc(C)nc1N
inactive: all assays above

CCC(C)(CCC(C)C)C(=O)[O-].CCC(C)(CCC(C)C)C(=O)[O-].[Zn+2] (stereo not given)
inactive: all assays above

CC(C)CCCCCCOC(=O)C1CCCCC1C(=O)OCCCCCCC(C)C (stereo not given)
not listed: [10]
inactive: all other assays above

C=C(C)C(=O)OCCCCCCOC(=O)C(=C)C
not listed: [10]
inactive: all other assays above

c1ccc(CNc2ncnc3nc[nH]c23)cc1
inactive: all assays above

CCCCCCCCCCCCOC(C)=O
not listed: [10]
inactive: all other assays above

CCN(CC)C(=O)C1CN2CCc3cc(OC)c(OC)cc3C2CC1OC(C)=O (stereo not given)
inactive: all assays above

NS(=O)(=O)c1ccc(Cl)c(S(N)(=O)=O)c1
inactive: all assays above

C=CCOC(=O)c1ccc(C(=O)OCC=C)c(C(=O)OCC=C)c1
inactive: all assays above

Cc1cccc(Nc2ccncc2S(=O)(=O)NC(=O)NC(C)C)c1
inactive: all assays above

CCCCCC1CCCC(=O)O1 (stereo not given)
not listed: [10]
inactive: all other assays above

O=S(=O)(O)CCO
inactive: all assays above

NS(=O)(=O)c1cc2c(cc1Cl)NC(C(Cl)Cl)NS2(=O)=O (stereo not given)
inactive: all assays above

NC(=O)C1(N2CCCCC2)CCN(CCCC(=O)c2ccc(F)cc2)CC1
inactive: all assays above

Cc1cc(O)c2c(c1)C(=O)c1cccc(O)c1C2=O
inactive: all assays above

CCCCCCCCC(=O)OCC
not listed: [10]
inactive: all other assays above
